{"source": "PubChem BioAssay (NCATS)", "note": "A number with no mark means an inactive call. No rule for the calls is given here. Potency is read from the fitted curve at half-maximal effect."}
{"system": "HIV-1 nucleocapsid protein NCp7 (binding to TG oligonucleotide)", "experiment": "HIV Nucleocapsid (AID 346);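 also: potency is for inhibitors that block NC binding and lower polarization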", "details": "HIV-1 NC / fluorescein-TGTGTGTG probe, fluorescence polarization", "method_in_brief": "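10 nM TG4xF probe with 100 nM nucleocapsid protein in high-salt Hepes pH 7.5 (250mM NaCl) containing 1uM ZnCl2 and reducing agents. Compound inhibition of binding was read as fluorescein polarization after 1 hr at room temperature.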", "units": {"Potency": "µM"}}
{"compound": "COc1ncc2nc(C)c(=O)n(C3CC3)c2n1", "Potency": "> 20"}
{"compound": "COC(=O)N1CCC[C@@]2(CCN(C(c3ccccc3)c3ccccc3)C2)C1", "Potency": "> 20"}
{"compound": "c1cncc(CNc2ccnc(-c3ccc4c(c3)OCO4)n2)c1", "Potency": "> 20"}
{"compound": "Cc1noc(C)c1-c1nccc(NCc2ccccc2)n1", "Potency": "> 20"}
{"compound": "COc1ccc(-c2nc3cnc(OC)nc3n(C3CC3)c2=O)cc1", "Potency": "> 20"}
{"compound": "Cc1noc(C)c1C(=O)N1CCC[C@@]2(CCN(C(=O)Nc3cccc(C#N)c3)C2)C1", "Potency": "> 20"}
{"compound": "O=c1c(-c2ccccc2)nc2cnc(Oc3cccc(Cl)c3)nc2n1C[C@H]1CCCO1", "Potency": "> 20"}
{"compound": "COCCn1c(=O)c(-c2cc(F)cc(F)c2)nc2cnc(N3CCNCC3)nc21", "Potency": "> 20"}
{"compound": "Cn1c(=O)c(-c2ccc(F)cc2)nc2cnc(Nc3ccccc3)nc21", "Potency": "> 20"}
{"compound": "COc1ccc(-c2nc3cnc(N4CCOCC4)nc3n(Cc3cccs3)c2=O)cc1", "Potency": "> 20"}
{"compound": "COCCn1c(=O)c(-c2cccs2)nc2cnc(OC)nc21", "Potency": "> 20"}
{"compound": "N#Cc1ccccc1-c1cncnc1NCc1cccnc1", "Potency": "> 20"}
{"compound": "N#CCCn1c(=O)c(-c2cc(F)cc(F)c2)nc2cnc(OCc3ccccc3)nc21", "Potency": "> 20"}
{"compound": "CC(=O)N1CCC2(CC1)CCN(c1cccc(-c3ccccc3)c1)CC2", "Potency": "> 20"}
{"compound": "Cn1cccc1C(=O)N1CCC2(CCN(C(=O)Nc3cccc(C#N)c3)CC2)CC1", "Potency": "> 20"}
{"compound": "O=C(c1ccncc1)N1CCC2(CC1)CN(C(c1ccccc1)c1ccccc1)C2", "Potency": "> 20"}
{"compound": "COc1ccccc1CCn1c(=O)c(-c2cc(F)cc(F)c2)nc2cncnc21", "Potency": "> 20"}
{"compound": "CN(C)Cc1ccccc1-c1nccc(N(C)C)n1", "Potency": "> 20"}
{"compound": "COc1ncc2nc(-c3ccccc3)c(=O)n(Cc3cccs3)c2n1", "Potency": "> 20"}
{"compound": "Cn1c(=O)c(-c2cc(F)cc(F)c2)nc2cncnc21", "Potency": "> 20"}
{"compound": "O=C(Nc1cccc(F)c1)N1CCC2(CC1)CCN(C(=O)c1csnn1)CC2", "Potency": "> 20"}
{"compound": "FC(F)(F)c1ccccc1-c1nccc(NCc2cccs2)n1", "Potency": "> 20"}
{"compound": "Cn1cccc1C(=O)N1CCC2(CCCN(Cc3nccs3)C2)CC1", "Potency": "> 20"}
{"compound": "COc1ccc2[nH]cc(CCNc3cc(-c4cccnc4)ncn3)c2c1", "Potency": "> 20"}
{"compound": "O=C(Oc1ccccc1)N1CCC2(CCCN(c3cccc(-c4ccccc4)c3)C2)CC1", "Potency": "> 20"}
{"compound": "COc1ccc(C(=O)N2CCC3(CC2)CN(CC(C)C)C3)cc1", "Potency": "> 20"}
{"compound": "COc1ccc(C(=O)N2CCC3(CCCN(c4ccccn4)C3)CC2)cc1", "Potency": "> 20"}
{"compound": "COc1cccc(Cn2c(=O)c(-c3cccs3)nc3cnc(N4CCN(C)CC4)nc32)c1", "Potency": "> 4"}
{"compound": "CCNc1ncc2nc(-c3ccc(F)cc3)c(=O)n(CCOC)c2n1", "Potency": "> 4"}
{"compound": "O=C(c1ccncc1)N1CCC2(CCCN(c3ccccc3)C2)CC1", "Potency": "> 20"}
{"compound": "CN1CCN(c2ncc3nc(-c4ccc(Cl)cc4)c(=O)n(Cc4ccc(F)cc4)c3n2)CC1", "Potency": "> 20"}
{"compound": "CC(=O)N1CCC2(CC1)CCN(c1ncccn1)CC2", "Potency": "> 20"}
{"compound": "CN1CCN(c2ncc3nc(-c4cn(C)c5ccccc45)c(=O)n(-c4ccccc4)c3n2)CC1", "Potency": "> 4"}
{"compound": "O=c1c(-c2ccccc2)nc2cnc(N3CCOCC3)nc2n1Cc1ccc(F)cc1", "Potency": "> 20"}
{"compound": "COc1cccc(-c2cc(NCc3cccnc3)ncn2)c1", "Potency": "> 20"}
{"compound": "CC(C)NC(=O)N1CCC2(CC1)CCN(C(=O)c1cnccn1)CC2", "Potency": "> 20"}
{"compound": "O=C(c1csnn1)N1CCC2(CCCN(Cc3cc(C(F)(F)F)cc(C(F)(F)F)c3)C2)CC1", "Potency": "> 20"}
{"compound": "COCC(=O)N1CCC2(CC1)CCN(c1cccc(-c3ccccc3)c1)CC2", "Potency": "> 20"}
{"compound": "COc1ccc(C(=O)N2CCC3(CCN(CC(C)C)CC3)CC2)cc1", "Potency": "> 20"}
{"compound": "O=C(c1ccco1)N1CCC[C@@]2(CCN(C(c3ccccc3)c3ccccc3)C2)C1", "Potency": "> 20"}
